High-throughput results (PubChem BioAssay)
Hits are enriched below; roughly 21% of the tested compounds scored in any of these assays.
DRD3 agonist = D3 dopamine receptor (human) agonism; D3R DiscoveRx beta-arrestin cells, luminescence, 90 min; max activation, %; 0.58% of 410,000 active; AID 652048; in the data active means max activation above about 30%
Target sequence (P35462 whole entry, looked up): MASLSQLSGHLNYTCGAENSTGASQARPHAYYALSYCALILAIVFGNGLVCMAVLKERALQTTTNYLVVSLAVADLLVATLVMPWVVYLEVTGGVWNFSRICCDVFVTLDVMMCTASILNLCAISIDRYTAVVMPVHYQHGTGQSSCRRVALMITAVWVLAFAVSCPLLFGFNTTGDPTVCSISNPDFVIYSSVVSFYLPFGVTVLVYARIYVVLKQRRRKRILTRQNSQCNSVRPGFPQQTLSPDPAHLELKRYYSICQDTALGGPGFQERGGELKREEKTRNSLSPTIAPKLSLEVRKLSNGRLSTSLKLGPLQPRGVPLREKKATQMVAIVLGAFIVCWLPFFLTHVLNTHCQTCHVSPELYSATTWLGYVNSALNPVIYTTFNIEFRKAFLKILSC
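Agonist mode: compounds and dopamine controls were applied to plated cells for 90 min at 37 degrees C after an overnight attachment at 1500 cells/well. Luminescent read-out followed 30 - 60 minutes at room temperature with DiscoveRx detection reagent.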
TDP1 cell CPT = growth inhibition of DT40 Tdp1-/-;hTDP1 cells with camptothecin (screen for TDP1 inhibitors); 12% of 420,000 active; AID 686979; chicken DT40 Tdp1-/-;hTDP1 cells + 20 nM CPT, ATP luminescence, 48 h; Potency, µM (titrated, usually from 46.2 µM), usual class: inhibitors; further: nearly all actives have a fitted effect of over 55% in size
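Chicken DT40 Tdp1-/- cells stably complemented with human TDP1 were seeded at 400 cells/well in medium containing 20 nM camptothecin, exposed to pin-transferred compounds, and grown at 37 °C for at least 48 hr. Viability was read as ATP luminescence.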
IL-1B inflam inh = inflammasome signaling inhibition, IL-1 beta readout; activity change, % at 57.5 µM; AID 743279; THP-1 LPS/ATP IL-1B secretion, AlphaLISA, 16 h; hits give low values; 4.7% of 360,000 active; in the data active means activity change below about -50%; inconclusive means mostly about -30% to -49%
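Secreted IL-1B measured by AlphaLISA bead assay after 16 h compound exposure of THP-1 cells; compounds (final up to 57.5 uM) added 1 h before LPS (250 ng/mL) and ATP (1.25 mM) stimulation; lower signal means less secretion.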
ClpP mod = qHTS Assay for Activators of ClpP | AID 651965, 2013 | ATP-dependent Clp protease proteolytic subunit (Bacillus subtilis (strain 168)), P80244 | purified B. subtilis ClpP, FRET peptide cleavage, 20 min | 1.9% of 340,000 active | Potency, µM (highest dose often 57.5 µM); active means well fitted falling curve with a large enough effect; inconclusive means small, poorly fitted or top-dose-only effect; inactive means no such curve, though single readings can be large or run the other way; further: the source files actives as falling curves though it sought activators and does not explain the sign; nearly all actives have a fitted effect of over 65% in size
Target sequence (P80244 whole entry, looked up): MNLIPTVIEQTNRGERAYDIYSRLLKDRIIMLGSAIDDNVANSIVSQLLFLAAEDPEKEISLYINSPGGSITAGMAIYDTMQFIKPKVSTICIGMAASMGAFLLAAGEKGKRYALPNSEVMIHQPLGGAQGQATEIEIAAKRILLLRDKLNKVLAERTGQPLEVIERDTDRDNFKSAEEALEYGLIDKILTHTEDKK
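Buffer: 100 mM Tris/HCl pH8, 100 mM KCl, 0.05% low protease BSA, 2.5% glycerol, 0.01% Tween-20. ClpP 10 microg/mL final; 20 min RT; delta FRET normalized to ADEP and DMSO controls.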
DT40 TDP1 no CPT = qHTS for Inhibitors of human tyrosyl-DNA phosphodiesterase 1 (TDP1): qHTS in cells in absence of CPT; 15% of 420,000 active; DT40 Tdp1-/- hTDP1 cells, no CPT, ATP luminescence, 48 h; Potency, µM (titrated, usually from 46.2 µM), most hits filed as inhibitors; AID 686978, 2013; further: nearly all actives have a fitted effect of over 55% in size
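Readout: luminescence from CellTiter-Glo after 30 min in the dark at RT. Cells: DT40 Tdp1-/- with stable hTDP1, 400/well. Exposure: compounds alone, ≥48 hr, 37 °C.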
D3 antag = antagonists of human D3 dopamine receptor; D3R cells, DiscoveRx beta-arrestin luminescence, antagonist mode; hits give low values; 2.5% of 360,000 active; max response, negative = inhibition, %; P35462; in the data active means max response below about -50%; inconclusive means no clear call, values can overlap the other calls
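Cells expressing the human receptor were seeded at 1500 cells/well, incubated overnight at 37 degrees C in 5% CO2, then exposed to library compounds with dopamine controls for 90 minutes at 37 degrees C before luminescent detection.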
Each line names hits and unclear results; the compound was inactive in the other large screens. Unless noted, the call rests on the fitted dose curve; in most records, active means well fitted inhibition curve with a large enough effect; inconclusive means small, poorly fitted or top-dose-only effect; inactive means flat fitted curve, though single readings scatter.

Cc1ccc(SC(=O)COc2ccccc2C)cc1	TDP1 cell CPT 13µM, DT40 TDP1 no CPT inconclusive
Oc1ccc(-c2cnccn2)cc1CN1CCN(C2CCCCC2)CC1	none (no result: DRD3 agonist, IL-1B inflam inh, ClpP mod, D3 antag)
CC1=C(C(=O)Nc2ccccc2)C(CC(C)C)n2nc(SCc3ccccc3C)nc2N1 (configuration not stated)	TDP1 cell CPT inconclusive, DT40 TDP1 no CPT inconclusive (no result: IL-1B inflam inh, D3 antag)
CC(=O)Nc1ccc2nc(SCC(=O)N3CCOCC3)sc2c1	none (no result: ClpP mod)
Cc1ccc(N2CCN(c3ncccc3[N+](=O)[O-])CC2)c(C)c1	IL-1B inflam inh -50, DT40 TDP1 no CPT inconclusive
CC(=O)c1cc(C)ccc1OC(=O)CN1C(=O)c2ccccc2C1=O	none
COc1cccc(C#Cc2ccc3c(c2)O[C@H](CN(C)C)[C@@H](C)CN([C@@H](C)CO)S3(=O)=O)c1	TDP1 cell CPT inconclusive, DT40 TDP1 no CPT inconclusive
Cc1nc2cc(NC(=O)[C@@H]3C[C@@H](Sc4ccccn4)CN3Cc3ccccc3)ccc2s1	none (no result: DRD3 agonist, IL-1B inflam inh, ClpP mod, D3 antag)
COc1ccc(N2CCN(C(=O)CN3C(=O)NC4(CCCCC4C)C3=O)CC2)cc1 (configuration not stated)	none (no result: ClpP mod)
CCCCCCn1c(N2CCN(c3ccccc3)CC2)nc2c1c(=O)[nH]c(=O)n2C	TDP1 cell CPT 23µM, IL-1B inflam inh inconclusive, DT40 TDP1 no CPT inconclusive
COc1ccc(CN2C(=O)CN(S(C)(=O)=O)CC2(C)C(=O)Nc2ccc3c(c2)OCCO3)cc1OC (configuration not stated)	none
C=CCNC(=O)/C(=C/c1ccccc1OCC)NC(=O)c1ccccc1	ClpP mod inconclusive
COc1ccc(C2(O)CCN(C(=O)Cc3cccnc3)CC2)cc1	none
COc1ccccc1/C=C/CN1CCC(n2nccc2NC(=O)CCc2ccccc2)CC1	TDP1 cell CPT 15µM, DT40 TDP1 no CPT 12µM, D3 antag inconclusive
COc1cc(NC(=O)c2sc3nc4n(c(=O)c3c2C)CCCCC4)cc(OC)c1OC	TDP1 cell CPT inconclusive, DT40 TDP1 no CPT inconclusive (no result: IL-1B inflam inh, D3 antag)
Clc1ccc(CSc2cnnc3ccccc23)cc1Cl	TDP1 cell CPT inconclusive, DT40 TDP1 no CPT inconclusive (no result: ClpP mod)
Cc1nc([N+](=O)[O-])cn1-c1ccc([N+](=O)[O-])cc1	none (no result: IL-1B inflam inh, ClpP mod, D3 antag)
CC[C@@H]1CCC[C@@H](O)[C@@H](C)C(=O)O[C@H](C)[C@@H](C)C/C=C(C)/C(OC)=C\C(=O)N(C)C([C@@H](C)CC)C(=O)N(C)[C@@H](C(C)C)C(=O)N(C)[C@@H](COC)C(=O)N2CCC[C@H]2C(=O)N(C)[C@@H](C(C)C)C(=O)N2CCC[C@H]2C(=O)O1 (some centres not stated)	TDP1 cell CPT 0.15µM, DT40 TDP1 no CPT 0.21µM
CC(=O)N1CCSc2ccc(S(=O)(=O)NCc3ccccc3)cc21	TDP1 cell CPT inconclusive, DT40 TDP1 no CPT inconclusive
CCCCOC(=O)c1ccc(NC(=O)CC2NCCNC2=O)cc1 (configuration not stated)	none (no result: IL-1B inflam inh, D3 antag)
CC(C)N(C(=O)CS(=O)(=O)c1ccc(Cl)c(Cl)c1)C(C)C	DT40 TDP1 no CPT inconclusive (no result: ClpP mod)
CCc1nc2ccccc2nc1N1CCN(S(=O)(=O)c2ccccc2)CC1	TDP1 cell CPT inconclusive, IL-1B inflam inh -90, DT40 TDP1 no CPT 16µM (no result: ClpP mod)
Cc1ccc(S(=O)(=O)NC2c3cccc4cccc(c34)C2Sc2n[nH]c(N)n2)cc1 (configuration not stated)	TDP1 cell CPT 21µM, DT40 TDP1 no CPT 16µM
CC(C)CC(=O)Nc1ccccc1N1CCCC1	none
COc1ccccc1N(C(=O)CCl)c1cn(C(C)=O)c2ccccc12	TDP1 cell CPT 4.61µM, IL-1B inflam inh -60.0, DT40 TDP1 no CPT 4.61µM
Cc1ccc(CNC(=O)C2CCC(=O)N2Cc2ccc(C)cc2)cc1 (configuration not stated)	none
Brc1ccc(-c2ccc(CNCc3ccccn3)o2)cc1	TDP1 cell CPT inconclusive, DT40 TDP1 no CPT inconclusive, D3 antag -74
CS(=O)(=O)c1nc(S(=O)(=O)c2ccc(Cl)cc2)c(N2CCN(CCO)CC2)s1	TDP1 cell CPT inconclusive, IL-1B inflam inh -68
CCc1cc2c(cc3c(=O)n(CC(=O)NCc4cc(Br)ccc4OC)ncn32)s1	DT40 TDP1 no CPT inconclusive (no result: IL-1B inflam inh, D3 antag)
CCOc1ccc(N=C2NC(=O)S/C2=C\c2ccc(N(C)C)cc2)cc1	DT40 TDP1 no CPT inconclusive, D3 antag -69.3
O=C(NC(c1ccc(Cl)cc1)c1ccsc1)C1CCN(Cc2cccc(C(F)(F)F)c2)CC1 (configuration not stated)	TDP1 cell CPT 4.1µM, IL-1B inflam inh -70, DT40 TDP1 no CPT 4.1µM, D3 antag -93
CCOC(=O)N1CCN(C(=O)c2cc(-c3ccncc3)nc3ccccc23)CC1	TDP1 cell CPT 5.8µM, DT40 TDP1 no CPT 5.8µM
CCOC(=O)Cc1csc(NC(=O)CSc2nnc(-c3ccc(NS(=O)(=O)CC)cc3)o2)n1	none
CN(C)C(=O)CCC(=O)N(C)CC1CCCN(CCc2ccc(F)cc2)C1 (configuration not stated)	IL-1B inflam inh inconclusive
CCCCCCCNC(=O)C1(CC2CC(c3ccccc3)=NO2)CCN(C(=O)c2ccccc2)CC1 (configuration not stated)	TDP1 cell CPT inconclusive, DT40 TDP1 no CPT 16µM, D3 antag inconclusive
COc1cc2c(cc1OC)C(COc1ccccc1OC)N(C(=O)CC(C)C)CC2 (configuration not stated)	TDP1 cell CPT inconclusive, DT40 TDP1 no CPT 18µM (no result: IL-1B inflam inh, D3 antag)
CCCc1ccc(C2Sc3ccccc3NC3=C2C(=O)c2ccccc23)cc1 (configuration not stated)	TDP1 cell CPT inconclusive, DT40 TDP1 no CPT 15µM (no result: IL-1B inflam inh, D3 antag)
CC1(C(=O)Nc2cccc3c2CCCC3)CCN1C(=O)CCC1CCCC1 (configuration not stated)	TDP1 cell CPT 20.6µM, DT40 TDP1 no CPT inconclusive
Cc1cccc(C)c1N1C(=O)c2ccccc2NC(=O)C1C(=O)Nc1ccc2c(c1)OCCO2 (configuration not stated)	none
O=S(=O)(c1ccc2c(c1)CCCC2)N1CCN(c2nc(-c3ccccc3)nc3ccccc23)CC1	TDP1 cell CPT 10µM, DT40 TDP1 no CPT 10µM (no result: DRD3 agonist, IL-1B inflam inh, D3 antag)
CCN(CC)c1ccc(/C=N/NC(=O)Cc2cccs2)c(O)c1	TDP1 cell CPT 4.6µM, ClpP mod 28µM, DT40 TDP1 no CPT 5.2µM
COc1ccc(N(Cc2cccs2)C(=O)c2ccccc2C)cc1	TDP1 cell CPT 12µM, DT40 TDP1 no CPT 13µM (no result: IL-1B inflam inh, D3 antag)
CC(C)(C)NC(=O)C1c2ccccc2OCC(=O)N1Cc1ccco1 (configuration not stated)	none
O=c1[nH]c(N/N=C/c2ccccc2Br)nnc1-c1ccccc1	TDP1 cell CPT 15µM, DT40 TDP1 no CPT 23µM
COc1ccccc1-n1c(=S)[nH]c2c(sc(=S)n2-c2ccccc2C)c1=O	DRD3 agonist 56, TDP1 cell CPT inconclusive, IL-1B inflam inh inconclusive, DT40 TDP1 no CPT inconclusive, D3 antag -78
O=C(C[n+]1ccccc1Br)c1ccc(-c2ccccc2)cc1	TDP1 cell CPT inconclusive (no result: DRD3 agonist, IL-1B inflam inh, D3 antag)
OC1CCC(NC(=S)Nc2ccc(SC(F)F)cc2)CC1 (configuration not stated)	TDP1 cell CPT inconclusive, DT40 TDP1 no CPT inconclusive, D3 antag inconclusive (no result: ClpP mod)
O=C(O)CCNc1ccc(NCCC(=O)O)c2c1C(=O)c1ccccc1C2=O	TDP1 cell CPT inconclusive, DT40 TDP1 no CPT inconclusive, D3 antag -81.5
COc1ccccc1/C=N/n1c(N)c(S(=O)(=O)c2cccs2)c2nc3ccccc3nc21	D3 antag inconclusive
